Source: PubChem (National Center for Advancing Translational Sciences (NCATS))
G9a block: G9a (human) methyltransferase inhibition. actives 8.8% (n = 350,000). Potency, µM (doses to about 102 µM), hits mostly inhibitors. G9a H3K9 monomethylation, AlphaScreen, 2 h. Q96KQ7; also: nearly all actives have a fitted effect of over 75% in size
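AlphaScreen detection with an anti-monomethyl H3K9 antibody quantified product after a 2 h room-temperature reaction containing 500 nM biotinylated H3K9 peptide, 20 µM SAM and 20 nM enzyme, which had been preincubated 15 min with compound.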
BAZ2B inh: inhibitors of human BAZ2B bromodomain; Potency, µM (highest dose often 114 µM), usual class: inhibitors; AlphaScreen BAZ2B-H3K14Ac peptide displacement; actives 4.4% (n = 360,000); also: nearly all actives have a fitted effect of over 60% in size
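AlphaScreen displacement of biotin-H3(5-23)K14Ac peptide (50 nM final) from BAZ2B (50 nM final) in PBS pH 7.4, 0.01% Tween-20; complex preformed 30 min RT, then compounds (top 110 uM) 30 min RT, beads 20 min dark.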
HP1b chromo inh: HP1-beta chromodomain-methylated histone interaction inhibition | P83916 | AID 540317 | Potency, µM (series often up to 114 µM), hits mostly inhibitors | actives 0.56% (n = 390,000) | AlphaScreen HP1-beta / biotin-H3K9me3 peptide binding; also: nearly all actives have a fitted effect of over 70% in size
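Compound inhibition of the preformed complex between 50 nM HP1-beta and 50 nM biotinylated H3K9me3 peptide was read by AlphaScreen. Buffer was PBS pH 7.4 with 0.01% Tween-20. Incubations ran 30 min at room temperature, with 10 ug/mL donor/acceptor beads.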
JMJD2A Tudor inh: inhibitors of human JMJD2A Tudor domain; actives 4.4% (n = 390,000); O75164; Potency, µM (series often up to 114 µM), hits mostly inhibitors; AlphaScreen JMJD2A-Tudor / H3K4me3 peptide binding; also: nearly all actives have a fitted effect of over 50% in size
L3MBTL1 block: inhibitors of human L3MBTL1. Q9Y468. AlphaScreen L3MBTL1–H3K9me1 peptide binding. Potency, µM (doses to about 57.1 µM), hits mostly inhibitors. actives 0.66% (n = 230,000). AID 485360; also: nearly all actives have a fitted effect of over 60% in size
Target sequence (Q9Y468 whole entry, looked up): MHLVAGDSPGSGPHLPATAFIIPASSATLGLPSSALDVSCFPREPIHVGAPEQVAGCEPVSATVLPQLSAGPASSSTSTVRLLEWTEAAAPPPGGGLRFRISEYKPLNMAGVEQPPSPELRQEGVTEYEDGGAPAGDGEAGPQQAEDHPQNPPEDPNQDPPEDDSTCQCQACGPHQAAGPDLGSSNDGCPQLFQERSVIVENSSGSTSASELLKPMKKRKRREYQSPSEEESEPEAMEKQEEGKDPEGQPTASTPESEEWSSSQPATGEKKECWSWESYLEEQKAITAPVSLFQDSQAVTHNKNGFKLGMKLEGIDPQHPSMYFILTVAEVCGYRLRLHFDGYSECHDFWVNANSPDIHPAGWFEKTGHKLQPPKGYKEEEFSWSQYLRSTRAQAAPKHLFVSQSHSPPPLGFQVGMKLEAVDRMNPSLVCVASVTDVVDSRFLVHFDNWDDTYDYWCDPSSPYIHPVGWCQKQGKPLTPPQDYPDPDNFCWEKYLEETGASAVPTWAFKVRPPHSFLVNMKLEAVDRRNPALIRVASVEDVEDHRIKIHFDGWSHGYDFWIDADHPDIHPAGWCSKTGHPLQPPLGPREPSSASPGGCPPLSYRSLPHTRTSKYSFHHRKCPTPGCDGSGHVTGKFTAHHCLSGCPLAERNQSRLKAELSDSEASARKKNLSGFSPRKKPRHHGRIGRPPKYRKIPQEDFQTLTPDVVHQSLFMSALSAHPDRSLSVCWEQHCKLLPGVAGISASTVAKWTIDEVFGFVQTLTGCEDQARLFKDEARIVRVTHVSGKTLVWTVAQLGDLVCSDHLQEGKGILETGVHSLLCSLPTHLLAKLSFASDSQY
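Displacement of a biotinylated histone H3(1-15) peptide monomethylated at Lys9 (75 nM) from L3MBTL1 (50 nM) was measured by AlphaScreen after a 30 min room-temperature compound incubation; cefsulodin titration served as intraplate control.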
Sfp inh: Sfp phosphopantetheinyl transferase inhibition; actives 3.5% (n = 310,000); Q9F4F7; AID 1490; Potency, µM, hits mostly inhibitors; Biochemical Sfp PPTase activity, qHTS;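 also: the enzyme is Sfp with the accession as filed and its product quenches rhodamine fluorescence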
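Buffer: 50 mM Hepes-Na pH 7.6, 10 mM MgCl2, 0.01% Nonidet P-40, 0.01% BSA. Enzyme 15 nM, pre-exposed to compound 15 min; substrates then added and fluorescence change tracked over 30 min.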
Of the large screens only hits and unclear results are named; the others gave an inactive call; ! = a repeat was not active. Most compounds without a hit are left out; they make up all but 12% or so of the library. Calls follow the shape of the dose curve; as a rule, active = well fitted curve in the direction sought with a large enough effect; inconclusive = small, poorly fitted or top-dose-only effect, or another doubt; inactive = no such curve, though single readings can be large; an effect the other way counts as inactive or inconclusive.

O=C(CCc1c[nH]c2ccccc12)N1CCN(c2ccc(O)cc2)CC1	G9a block 35µM, HP1b chromo inh inconclusive, Sfp inh inconclusive
O=C(O)c1ccc(CSc2nc3ccccc3c(=O)n2-c2ccccc2)cc1	none
CN(C)c1ccc(N/C=C/C(=O)c2ccccc2)cc1	G9a block 5.6µM, BAZ2B inh inconclusive, JMJD2A Tudor inh inconclusive, L3MBTL1 block inconclusive, Sfp inh 20µM
OC(CN1CCN(Cc2ccc3c(c2)OCO3)CC1)c1c[nH]c2ccccc12 (stereo unspecified)	none
CCCSCCCNC(=O)C1CCN(C(=O)c2cc3sccc3n2C)CC1	none (no result: L3MBTL1 block, Sfp inh)
O=C(Nc1ccc(Nc2ccncc2)cc1)c1ccc(Nc2ccnc3ccc([N+](=O)[O-])cc23)cc1	JMJD2A Tudor inh 100µM (no result: G9a block)
O=C(CN1CCN(C(=O)C2CCN(C(=O)/C=C/c3ccccc3)CC2)CC1)Nc1ccccc1Cl	none (no result: Sfp inh)
Cc1ccc(-n2c(CCC(=O)O)ccc2-c2cccs2)cc1C	G9a block inconclusive, BAZ2B inh inconclusive, JMJD2A Tudor inh inconclusive, Sfp inh 45µM
CNCCN(C)c1nc(-c2cccs2)nc2ccccc12	none (no result: G9a block, BAZ2B inh, L3MBTL1 block, Sfp inh)
c1ccc(C2=NNC(=NCc3ccc4c(c3)OCO4)SC2)cc1	G9a block 40µM
Cc1ccc(O)c(N=Nc2ccccc2)n1	G9a block 11µM!, JMJD2A Tudor inh inconclusive, Sfp inh inconclusive (no result: BAZ2B inh, L3MBTL1 block)
COC(=O)NC(NC(=S)Nc1ccccc1OC)C(Cl)(Cl)Cl (stereo unspecified)	G9a block 16µM
Cc1cc(C)nc(SCC(=O)Nc2ccccc2[N+](=O)[O-])n1	none
Cc1ccc(S(=O)(=O)CCC(=O)Oc2ccc3c(C)cc(=O)oc3c2)cc1	G9a block 50µM, JMJD2A Tudor inh inconclusive (no result: Sfp inh)
COc1ccc(N2CCCC2)c(NC(=O)c2ccc(Br)o2)c1	G9a block 8.9µM, BAZ2B inh inconclusive, HP1b chromo inh inconclusive, JMJD2A Tudor inh 50µM (no result: L3MBTL1 block)
COc1ccccc1N1CCN(S(=O)(=O)c2ccc(F)c(C(=O)Nc3ccc(C)c(F)c3)c2)CC1	JMJD2A Tudor inh inconclusive (no result: L3MBTL1 block, Sfp inh)
COc1ccc(-c2cc(=O)c3cc(OC)ccc3[nH]2)cc1	G9a block 79µM
O=C(/C=C/c1ccc2c(c1)OCCCO2)c1ccccc1O	G9a block inconclusive, BAZ2B inh inconclusive, HP1b chromo inh inconclusive, JMJD2A Tudor inh inconclusive
Cc1ccc(-n2nc(C)c3c2OC(N)=C(C#N)C3c2ccoc2)cc1 (stereo unspecified)	G9a block inconclusive, BAZ2B inh inconclusive, L3MBTL1 block inconclusive, Sfp inh inconclusive
CCOC(=O)Cc1nn2c(=O)cc(C)nc2s1	BAZ2B inh 79.4µM
O=C(CCN1CCCCC1)Nc1ccc2c(c1)C(=O)c1ccc(NC(=O)CCN3CCCCC3)cc1C2=O	G9a block inconclusive (no result: BAZ2B inh, HP1b chromo inh, JMJD2A Tudor inh, L3MBTL1 block)
Cc1ccc(-n2c(CC#N)n[nH]c2=S)c(C)c1	G9a block 22µM, JMJD2A Tudor inh 20µM (no result: L3MBTL1 block)
Cc1cc(N2CCOCC2)nc2ccc(NC(=S)NC(C)C)cc12	G9a block 71µM (no result: L3MBTL1 block)
O=c1c2ccccc2oc2cc(OCc3ccc(F)cc3)cc(O)c12	G9a block inconclusive (no result: L3MBTL1 block)
Cc1ccc(C)c(CN2C(=O)c3ccccc3S(=O)(=O)c3ccc(C(=O)N4CCc5ccccc54)cc32)c1	G9a block inconclusive, BAZ2B inh inconclusive (no result: L3MBTL1 block, Sfp inh)
CCN(CC)CCN(C(=O)c1ccc2ccccc2c1)c1nc2cc3c(cc2s1)OCO3	G9a block 40µM, BAZ2B inh inconclusive, JMJD2A Tudor inh inconclusive, Sfp inh 45µM (no result: L3MBTL1 block)
CC(NC(=O)COc1ccc(/C=N/NS(=O)(=O)c2ccccc2)cc1)c1ccccc1 (stereo unspecified)	G9a block 50µM
Brc1ccc2nc(N3CCN(c4ccccc4)CC3)sc2c1	none (no result: BAZ2B inh, L3MBTL1 block)
FC(F)Oc1ccc(NC(=S)NNc2ccnc3cc(Cl)ccc23)cc1	G9a block 39.8µM, BAZ2B inh inconclusive, HP1b chromo inh inconclusive, JMJD2A Tudor inh inconclusive
Cc1ccc(C(C)C)c(OCC(=O)NNCC(=O)Nc2cccc(F)c2)c1	none (no result: G9a block, BAZ2B inh, Sfp inh)
CCN(CC)CCN(C(=O)c1cc2ccccc2cc1OC)c1nc2ccc(OC)cc2s1	G9a block 45µM, BAZ2B inh inconclusive, JMJD2A Tudor inh inconclusive, Sfp inh 50µM (no result: L3MBTL1 block)
CC(C)Cn1c(N)c(C(=O)CSc2nc3ncc(Cl)cc3[nH]2)c(=O)n(C)c1=O	G9a block 28.2µM, JMJD2A Tudor inh inconclusive (no result: Sfp inh)
Cc1cccc(C)c1OC(=O)CSc1nnc(-c2ccc3c(c2)OCO3)o1	none (no result: L3MBTL1 block, Sfp inh)
O=C(COC(=O)C1CCN(S(=O)(=O)c2ccccc2C(F)(F)F)CC1)NCc1ccc(F)cc1	G9a block inconclusive
CCOC(=O)C1(CCOc2ccccc2)CCN(Cc2cccc(OC)c2OC)CC1	none (no result: G9a block)
S=C(NCCc1ccccc1)N1CCN(C2CCCCC2)CC1	G9a block inconclusive
Cc1cc(SCC(=O)NCc2ccc(Cl)cc2)nc(=O)[nH]1	none (no result: L3MBTL1 block, Sfp inh)
CC1CCCCC12NC(=O)N(CC(=O)N1CCN(S(=O)(=O)/C=C/c3ccccc3)CC1)C2=O (stereo unspecified)	none (no result: Sfp inh)
COc1cc(NC(=O)Cn2c(=O)n(Cc3ccco3)c(=O)c3sc4ccccc4c32)cc(OC)c1	none (no result: L3MBTL1 block, Sfp inh)
O=C(Nc1ccc(N2CCCC2)cc1)C(c1ccccc1)c1ccccc1	G9a block 31.6µM, BAZ2B inh inconclusive, JMJD2A Tudor inh inconclusive, Sfp inh 50.1µM (no result: L3MBTL1 block)
O=S(=O)(c1ccc(Cl)cc1)c1nc(-c2ccccc2)oc1N1CCN(c2ccccc2)CC1	BAZ2B inh inconclusive (no result: L3MBTL1 block, Sfp inh)
CCCC1CCc2c(sc(N)c2C(N)=O)C1 (stereo unspecified)	G9a block 31.6µM, BAZ2B inh inconclusive, HP1b chromo inh inconclusive, JMJD2A Tudor inh inconclusive, Sfp inh inconclusive (no result: L3MBTL1 block)
CC(=O)c1ccc(N2CCN(C(=S)Nc3ccccc3)CC2)cc1	none
COc1cc(CNCCCN2CCOCC2)ccc1OCC(=O)NC(C)(C)C	none (no result: BAZ2B inh)
COc1ccc(CNCCC(c2ccc(C)cc2)c2ccco2)cc1 (stereo unspecified)	G9a block 5.01µM, BAZ2B inh 79.4µM, HP1b chromo inh inconclusive, JMJD2A Tudor inh 25.1µM (no result: L3MBTL1 block, Sfp inh)
CC1(C)Cc2cccc(OCC(O)CN3CCN(c4ccccn4)CC3)c2O1 (stereo unspecified)	none
CCCNC(=O)c1nn2c(C(F)(F)F)cc(-c3ccccc3)nc2c1Br	none
